Only a selection was taken, and hits are over-represented in it overall.
KDM5B inhibitor: inhibitors of human KDM5B histone demethylase; Q9UGL1; KDM5B demethylase, FDH-coupled NADH fluorescence (FDH is formaldehyde dehydrogenase); Potency, µM (series often up to 57.7 µM), most hits filed as inhibitors; actives 2.6% (n = 220,000); AID 1347165; active = well fitted inhibition curve with a large enough effect; note: nearly all actives have a fitted effect of over 70% in size
Target sequence (Q9UGL1 whole entry, looked up): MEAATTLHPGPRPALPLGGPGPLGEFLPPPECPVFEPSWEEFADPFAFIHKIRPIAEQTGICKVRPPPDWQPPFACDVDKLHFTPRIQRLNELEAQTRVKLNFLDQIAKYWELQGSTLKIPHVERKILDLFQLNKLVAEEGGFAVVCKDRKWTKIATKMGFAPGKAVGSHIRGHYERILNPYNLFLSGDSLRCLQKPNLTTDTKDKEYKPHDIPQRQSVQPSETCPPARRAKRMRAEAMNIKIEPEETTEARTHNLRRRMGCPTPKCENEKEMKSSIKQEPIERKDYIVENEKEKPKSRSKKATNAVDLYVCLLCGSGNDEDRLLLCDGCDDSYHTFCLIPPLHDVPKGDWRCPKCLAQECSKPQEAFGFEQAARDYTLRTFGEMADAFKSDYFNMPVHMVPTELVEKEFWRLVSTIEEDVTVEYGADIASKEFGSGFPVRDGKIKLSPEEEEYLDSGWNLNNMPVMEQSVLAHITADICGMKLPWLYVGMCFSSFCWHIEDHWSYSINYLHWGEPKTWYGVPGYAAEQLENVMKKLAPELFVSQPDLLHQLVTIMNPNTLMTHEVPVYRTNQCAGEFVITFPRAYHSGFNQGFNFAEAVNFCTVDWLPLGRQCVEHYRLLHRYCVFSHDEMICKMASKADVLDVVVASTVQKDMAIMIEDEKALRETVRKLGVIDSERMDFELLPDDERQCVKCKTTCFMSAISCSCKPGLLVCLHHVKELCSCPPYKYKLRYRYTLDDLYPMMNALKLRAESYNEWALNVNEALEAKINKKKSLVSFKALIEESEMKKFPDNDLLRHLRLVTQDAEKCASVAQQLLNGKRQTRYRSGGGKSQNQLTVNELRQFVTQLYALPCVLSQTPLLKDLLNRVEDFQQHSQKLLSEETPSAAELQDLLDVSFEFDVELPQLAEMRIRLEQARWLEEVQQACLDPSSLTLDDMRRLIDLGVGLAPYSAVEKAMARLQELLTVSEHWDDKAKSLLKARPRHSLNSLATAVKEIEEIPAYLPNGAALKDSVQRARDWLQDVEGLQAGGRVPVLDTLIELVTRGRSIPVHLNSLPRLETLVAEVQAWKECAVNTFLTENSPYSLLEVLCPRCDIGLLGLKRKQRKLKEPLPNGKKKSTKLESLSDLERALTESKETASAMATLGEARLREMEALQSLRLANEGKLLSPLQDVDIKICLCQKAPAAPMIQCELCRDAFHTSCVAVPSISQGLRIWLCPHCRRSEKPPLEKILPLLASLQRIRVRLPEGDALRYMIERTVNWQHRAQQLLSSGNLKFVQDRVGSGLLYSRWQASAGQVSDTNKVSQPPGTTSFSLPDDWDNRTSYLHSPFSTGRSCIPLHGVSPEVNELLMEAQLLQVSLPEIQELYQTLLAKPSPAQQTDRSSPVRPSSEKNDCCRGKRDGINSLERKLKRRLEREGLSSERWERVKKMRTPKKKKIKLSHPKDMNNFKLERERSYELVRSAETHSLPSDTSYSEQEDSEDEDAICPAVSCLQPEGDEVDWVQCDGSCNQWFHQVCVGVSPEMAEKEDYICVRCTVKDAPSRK
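qHTS format, multiple compound concentrations. Buffer 50 mM HEPES pH 7.5/0.01% Tween-20; 200 nM KDM5BΔAP final; 10 min compound preincubation; substrate-mix levels 12.5 µM peptide, 25 µM α-KG, 0.25 mM NAD⁺; 30 min RT; ΔRFU.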
Each line names hits and unclear results; the compound was inactive in the other large screens.

CCc1cccc(NC(=O)Cc2c[nH]c3ccccc23)c1	none
O=C(NCc1ccccc1)c1ccnc(-c2nnc3ccc(N4CCOCC4)nn23)c1	none
COC1CCN(CC(=O)Nc2cccc(C(=O)Nc3cccc(C(F)(F)F)c3)c2)CC1	none
COc1cccc(CN[C@H]2[C@H](O)[C@H](O)C[C@@H]2c2ccc(N3CCOCC3)nc2)c1	KDM5B inhibitor 35.5µM
N#Cc1cccc(-c2cn3c(n2)N(C(=O)c2cccc(F)c2)CCC3)c1	KDM5B inhibitor 22.4µM
COc1cc2cc(C(=O)N[C@@H](C)C(=O)Nc3ccc4c(c3)OCO4)[nH]c2c(OC)c1OC	none
O=C(c1cc2c(s1)CCC(C(=O)N1CCN(C3CCCC3)CC1)C2)N1CCCCCC1 (stereo not given)	none
CN(C(=O)Nc1ccc(Cl)cc1)C(c1ccc(Cl)cc1)c1nccn1C (stereo not given)	none
COc1ccc(/C=C(\NC(=O)c2ccc(C)cc2)C(=O)NC(CC(C)C)C(=O)O)cc1 (stereo not given)	none
Cc1c(-c2ccccc2)oc2c(C(=O)OCC(=O)Nc3ccc(F)c(F)c3F)cccc2c1=O	none
COCC(=O)N1C[C@H](NC(=O)c2nc3ccccc3n(C)c2=O)[C@@H](C2CC2)C1	KDM5B inhibitor 22µM
CN(C)Cc1nnc(C2CCN(C(=O)c3nc(N)nc4c3CCCC4)CC2)n1C	KDM5B inhibitor 25µM
CN(C)CCN(CCc1ccccc1)C(=O)Nc1cccnc1	none
Cc1nc(SCc2ccccc2)[nH]c(=O)c1CCC(=O)N1CCC(C)CC1	none
O=C1Nc2ccccc2OCC12CCN(Cc1ccccc1C(F)(F)F)CC2	none
COc1nc(C(=O)NCCCN2CCCC2=O)cc2ccccc12	none
O=C1NC2(CCCN(Cc3ccc(C(F)(F)F)cc3)C2)Oc2ccccc21 (stereo not given)	none
Clc1ccc(C2=Nn3c(nnc3-c3ccccn3)SC2)cc1	none
CC(=O)N1CCN(C(=O)c2cc3ccccc3[nH]c2=O)CC(O)C1 (stereo not given)	KDM5B inhibitor 28µM
COc1ccc(CNC(=O)c2nc(-c3cccc4[nH]ccc34)no2)cc1OC	none
O=C(NCc1cccc(F)c1)C1CCCN(C(=O)N2CCOc3ccccc32)C1 (stereo not given)	none
COc1ccc(C(=O)Nc2ccc3oc(-c4ccccc4)cc(=O)c3c2)cc1OC	none
Cc1cc(C(c2ccccc2F)N2CCCCC2)c(NC(=O)c2ccco2)s1 (stereo not given)	none
CCc1c(C)nn(CC(=O)NC2CCCN(c3ncccn3)C2)c1C (stereo not given)	KDM5B inhibitor 20µM
CS(=O)(=O)Nc1ccc(-c2csc(N3CCCC3)n2)cc1	none
Cc1ccc(NC(=O)NCc2nc3ccccc3n2C)cc1	none
COc1ccc(-c2cc(C(=O)NC3CC3)c3c(C)nn(-c4ccccc4)c3n2)cc1	KDM5B inhibitor 79.4µM
COc1ccc(C(=O)N2CCC3(CC2)NC(=O)N(c2cccc(F)c2)N3)c(OC)c1	none
CCc1noc(-c2cccn3c(CNC(=O)CCC4CCCC4)nnc23)n1	KDM5B inhibitor 28µM
CN(C)C(=O)CNS(=O)(=O)c1cccc(F)c1	none
COc1cc(CN2CCN(c3ncnc(C)c3C)CC2CCO)cc(OC)c1 (stereo not given)	none
N#CCCNc1ccc(Br)cc1	none
CCCCNc1ncc(C(=O)O)c(C)n1	KDM5B inhibitor 14.1µM
Cc1ccc(C(=O)NCCc2ccccc2)cn1	none
Cc1noc(C)c1S(=O)(=O)N1CCC[C@H](n2c(=O)n(C)c3cccnc32)C1	none
Cc1noc(-c2ccc3c(c2)OCO3)c1C(=O)NCCC(c1ccccc1)c1ccccc1	KDM5B inhibitor 20µM
Clc1ccccc1-c1nnc2sc(Cn3cccn3)nn12	none
CCOc1ccc(C2Cn3nnc(-c4nc(-c5cccnc5)no4)c3CO2)cc1 (stereo not given)	none
O=C1CCN(Cc2ccc(F)cc2F)CCOCCN1	none
N[C@@H]1CC[C@@H]1NC(=O)c1cnc(-c2cccnc2)nc1	none
Cc1cccc(N2CCN(C(=O)c3ccc4c(c3)N(C(=O)c3ccccc3)CC4)CC2)c1C	none
Nc1nc2c(s1)C(c1cccc(F)c1)CC(=O)N2 (stereo not given)	none
COc1nccnc1NC1CCN(C(=O)Cc2ccccc2F)CC1	KDM5B inhibitor 35µM
Cc1[nH]c2ccccc2c1CCN(Cc1ccccn1)C(=S)NC(C)(C)C	none
CC(=O)N1CCC(COc2ccc3c(cnn3CC[S+](C)(=O)[O-])c2)CC1	none
Cc1ccsc1C(=O)NCc1ccccn1	none
Cn1c(SCC(=O)NCC(F)(F)F)nnc1-c1cc2c(s1)CCC(C(C)(C)C)C2 (stereo not given)	none
COc1cc(F)ccc1-c1cc2c(ccn2Cc2ccncc2)c(N2CCOCC2)n1	KDM5B inhibitor 35µM
COc1ccccc1NC(=O)c1cc2cc(C)ccc2n1C	none
CCC(C)NC(=O)C1=CC(c2cccc(OC)c2)=NS(=O)(=O)N1C (stereo not given)	none
COc1ccc(CC(=O)N2Cc3ccccc3CC3(CCCN(C)C3)C2)cc1 (stereo not given)	none
Cc1[nH]c2ccccc2c1SCCNC(=O)c1ccc(F)cc1	none
Cc1ccccc1-n1c(SC(C)C(=O)c2ccc(Br)cc2)nnc1N1CCOCC1 (stereo not given)	none
CCn1nccc1C(=O)N1CCCn2cc(-c3ccccc3F)nc21	none
CC(C)n1nc(C(=O)N[C@@H](Cc2ccccc2)C(=O)O)c2ccccc2c1=O	none
CCOC(=O)C1=C(C)Nc2nc(SCc3ccc(F)cc3)nn2C1c1cccs1 (stereo not given)	none
C=CCNC(=O)NC(=O)CN1CCCC1C(=O)NC (stereo not given)	none
Cc1cnc(NC(=O)CCc2ccc(S(N)(=O)=O)cc2)s1	none
COc1ccc(N2CC3CCC(C2)N3Cc2cccc(-c3ccc(F)cc3F)c2)cc1	KDM5B inhibitor 79µM
O=C(c1cccc(F)c1)N1CC(Oc2cccc(-c3nc(-c4ccccc4)no3)c2)C1	none
CC(C)c1noc(-c2cccn3c(CNC(=O)CCc4ccccc4)nnc23)n1	KDM5B inhibitor 14µM
Cn1ccnc1CN1CCN(c2nccc(-c3cccnc3)n2)CC1	none
CCc1cn[nH]c1C1CCCN(C(=O)c2cnn(-c3ccccc3OC)c2)C1 (stereo not given)	none
CN(C1CCOCC1)C1CCN(C(=O)c2ccccn2)CC1	none
Cc1c(C(=O)OCc2ccccc2C#N)oc2ccccc12	none
CCC1(C)NC(=O)N(NC(=O)c2nn(C)c(=O)c3ccccc23)C1=O (stereo not given)	none
O=c1ncn(Cc2ccccc2)c2ccc(-c3ccccc3)nc12	KDM5B inhibitor 35µM
CNC(=O)[C@@H]1CN(C(=O)c2ccc(F)cn2)C[C@H]1COC	none
Cc1cccc(-c2nc3n(CC(=O)N4CCCC4)c(C)cc(=O)n3n2)c1	none
Cc1ncc(CO)c(CN2CCCC23Cc2ccccc2CNC3=O)c1O (stereo not given)	KDM5B inhibitor 79.4µM
Cc1ccc(Nc2c(-c3ccc(N4CCOCC4)cc3)nc3ncccn23)cc1C	none
COCC(=O)NC[C@@H]1C=C(C)[C@H](Cc2nc3ccc(Cl)cc3[nH]2)C[C@H]1C(C)C	none
Cc1csc(NC(=O)CCNC(=O)c2ccoc2)n1	none
CCCN(CC1COc2ccccc2O1)C(=O)CSc1nnnn1C1CCCC1 (stereo not given)	none
Cn1c(=O)c2c(ncn2CC(=O)Nc2ccccc2Oc2ccccc2Cl)n(C)c1=O	none
CC(C)OC(=O)Cn1c(C2CC(=O)N(Cc3ccc(F)cc3)C2)nc2ccccc21 (stereo not given)	none
CCCCC(=O)Nc1sc2c(c1C#N)CCC(C(C)(C)C)C2 (stereo not given)	none
C=CCNC(=O)Nc1cc(C(=O)NC)ccc1Cl	none
O=C1[C@H]2CC[C@H](CN(Cc3ccc(-n4ccnc4)cc3)C2)N1CC1CCC1	KDM5B inhibitor 20µM
N#Cc1cc2c(=O)n(CCc3n[nH]c4c3CCCC4)ccc2[nH]c1=O	KDM5B inhibitor 32µM
COc1ccc(NC(=O)c2cc(NC(=O)C(C)C)cc3nc(C)ccc23)cc1	none
CC[C@H]1CN(C(=O)C2CC2)CC[C@H]1CC(=O)O	none
